Data from PubChem BioAssay AID602198 (NMMLSC, 2012).
Entries with a potency or affinity are not part of this list. Unmarked numbers belong to inactive results. No rule for the calls is given here.

assay: yeast V-ATPase proton pumping modulator potency, dose response, S. cerevisiae, pHLuorin, cherry pick 2 (AID 602198); settings: pHLuorin vacuolar pH fluorescence; series mostly up to 33.1 µM; response (V-ATPase modulation): at the top concentration

SMILES | response (V-ATPase modulation)
CC1=NOC(=O)/C1=C\c1ccccc1 | 29%
Cc1ccc2oc(C(=O)N(C)Cc3ccc(C)o3)c(C)c2c1 | 11.7%
O=C(c1ccc([N+](=O)[O-])o1)N1CCN(c2nc3c(Cl)cccc3s2)CC1 | 25.8%
O=[N+]([O-])c1ccc2c(c1)-c1ccccc1C2=NO | 104%
O=C(NC1CCCCC1)c1c(O)nc2sccn2c1=O | -0.55%
O=C1Oc2ccccc2C(=O)/C1=C/c1ccccc1O | 38.5%
CC1(C)CC(=O)C(C(C2=C(O)CC(C)(C)CC2=O)c2cccs2)C(=O)C1 (centres undefined) | 24%
COc1ccc2nc(N3CCN(C(=O)c4ccc([N+](=O)[O-])o4)CC3)sc2c1 | 16.6%
O=C(O)c1ccc(/C=N/N2CCN(C3c4ccccc4-c4ccccc43)CC2)cc1 | 36.4%
